Sm TGR block = qHTS Assay for the Inhibitors of Schistosoma Mansoni Peroxiredoxins | AID 485364, 2010 | 3% of 360,000 active | purified TGR, DTNB reduction, TNB absorbance 405 nm | Potency, µM (top dose mostly 114 µM), usual class: inhibitors; active means well fitted inhibition curve with a large enough effect; inconclusive means small, poorly fitted or top-dose-only effect; inactive means no such curve, though single readings can be large or run the other way; further: nearly all actives have a fitted effect of over 60% in size
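Kinetic colorimetric format: TGR-catalysed, NADPH-driven DTNB reduction monitored via TNB absorbance. Enzyme dispensed at 20 nM; compound exposure 15 min at room temperature before reaction start.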
Shiga inhibitor = A qHTS for Small Molecule Inhibitors of Shiga Toxin; Vero cells, Shiga toxin protein synthesis inhibition reporter; inhibition, % at 38.7 µM; 9.2% of 290,000 active; AID 2315, 2010; in the data active means inhibition mostly above about 28%, no sharp cut-off; inactive means mostly below about 43%
FMDV inh = High Throughput Screening for Foot and Mouth Disease Virus Antivirals | FMDV antiviral cell-based qHTS | Potency, µM (series often up to 57.9 µM), hits mostly inhibitors | 1.2% of 410,000 active | AID 1159524, 2015; calls by dose curve; tested in HEK293T cells; further: read-out not given here; nearly all actives have a fitted effect of over 45% in size
CHX counter = Cycloheximide Counterscreen for Small Molecule Inhibitors of Shiga Toxin. cell reporter, cycloheximide protein synthesis inhibition counterscreen. max response, %. 12% of 300,000 active. AID 2314, 2010; in the data active means max response mostly above about 13%, no sharp cut-off; inactive means mostly below about 14%; further: read at 38.3 µM for the half of the compounds with a filed dose
Numbers stand for hits; n = inactive; u = inconclusive; x = not tested or not shown; [ ] = remark or other dose. Hits are enriched below; roughly 12% of the tested compounds scored in any of these assays.

SMILES | Sm TGR block | Shiga inhibitor | FMDV inh | CHX counter
Cc1ccc(Nc2cc(C)nc3nncn23)c(C)c1 | n | x | n | x
O=Cc1c(C(=O)O)n(Cc2ccccc2Cl)c2ccccc12 | n | n | n | n
CCc1ccccc1N1CC(c2nc3ccccc3n2CCOc2ccc(Cl)c(C)c2)CC1=O (stereo not given) | n | x | 28µM | x
S=C(NCc1cccs1)Nc1cccc(Cl)c1 | n | n | n | n
COc1ccc(CN2CCOc3ccc(CN4CCC(Oc5cccnc5)CC4)cc3C2)cc1 | x | x | n | x
CCc1cccc(N=c2c([N+](=O)[O-])nn(-c3ccc(Cl)cc3)n2O)c1 | n | n | n | n
COc1ccc(C(=O)N2CCCC(CO)(Cc3ccccc3C)C2)o1 (stereo not given) | 45µM | n | n | n
Cc1ccc(NC(=O)C2CCN(C(=O)c3cnn(-c4ccccc4)c3-n3cccc3)CC2)cc1C | n | x | u | x
Fc1ccccc1-c1ccc(/C=N/Nc2nc3ccccc3[nH]2)o1 | n | 49 | n | 50
O=C(NC1CCc2ccccc21)c1cc(COc2c(F)cccc2F)on1 (stereo not given) | n | n | n | 21.0
Cc1csc2nc(CSc3ccc(Cl)cc3)cn12 | u | 79 | n | 49
CCOc1ccc(CNC(=O)c2ccc3c(Cl)c4c(nc3c2)CCCC4)cc1 | n | x | n | x
COc1ccccc1C(=O)Nc1ccc2c(c1)nc(CCNC(=O)c1ccccc1)n2C | n | n | n | n
CCOc1ccc(CCNC(=O)c2nn(C)c3c2CSc2ccc(C)cc2-3)cc1OCC | n | x | n | x
COc1ccccc1N(C)S(=O)(=O)c1ccc(C(=O)Nc2ccc3nc(C)sc3c2)cc1 | n | n | 25µM | n
Cc1nnc(SCC(=O)Nc2ccc3c(c2)OCCO3)n1CC1CCCO1 (stereo not given) | n | 30 | n | 7.4
O=C(CSc1nc2ccccc2n1S(=O)(=O)c1ccccc1)N1CCCC1 | n | 47.9 | n | 12.7
CCOc1ccc(NC(=O)Nc2ccc(Cc3ccncc3)cc2)cc1 | n | n | n | n
CCc1nn2cc(-c3ccccc3)nc2s1 | n | n | n | n
CN(C)/C=C(\C#N)C(=O)Nc1ccc(F)cc1 | n | 50.3 | n | 15.7
CCOC(=O)c1cc2sccc2n1CC(=O)Nc1ccc2c(c1)OCCO2 | n | n | n | 18
Cc1coc(C)c1C(=O)CC1(O)C(=O)N(CCc2ccccc2)c2ccccc21 (stereo not given) | 14.1µM | n | n | n
COc1ccc(C(=O)c2cn(Cc3ccc(C)cc3)c3cc4c(cc3c2=O)OCO4)cc1 | n | x | n | x
O=C(CSC1=Nc2ccccc2C2CC=NN12)Nc1ccc2c(c1)OCO2 (stereo not given) | n | n | 20µM | 16.3
Cc1nc(C)c(C(=O)Nc2ccccc2)s1 | n | n | n | n
SMILES | Sm TGR block | Shiga inhibitor | FMDV inh | CHX counter
COc1ccc(OC)c(N=c2ssnc2Cl)c1 | 56µM | n | n | n
CCNC(=O)COC(=O)c1cc(C)n(-c2ccccc2)c1C | n | 62 | n | 41
CC(C)(C)C(=O)Nc1nc2nc(-c3ccccc3)cc(=O)n2[nH]1 | n | x | n | x
Cc1ccc2c(c1)N(C(=O)N1CCC(C(=O)NCc3ccccc3C)CC1)CC(C)O2 (stereo not given) | n | x | u | x
C(=N\Nc1nc2ccccc2[nH]1)/c1ccc2c(c1)OCCO2 | n | n | n | 28
COCCNC(=O)C(=O)Nc1cccc(Br)c1 | n | n | x | 23
CCCSc1nnc(N2C(=O)C(O)=C(C(=O)c3ccco3)C2c2ccccc2F)s1 (stereo not given) | 7.1µM | n | n | n
CCCCOC(=O)c1ccc(N)cc1 | n | 63 | n | 15
c1ccc(N2CCN(c3nc4ccccc4n4nnnc34)CC2)cc1 | n | 28 | n | 38
CCN(Cc1ccccc1)C(=O)Cn1c(=O)n(-c2ccc(Cl)cc2)c(=O)c2c(C)c(C)sc21 | n | x | n | x
CSc1ccccc1C(=O)Nc1ccc2c(c1)CCC2 | n | 41.1 | n | n
COc1ccc(N(C)C(=O)Cn2cc(S(=O)(=O)N3CCN(c4ccccc4F)CC3)c3ccccc3c2=O)c(OC)c1 | n | x | n | x
CCc1cccc2c(-c3ccccc3)nc(SCC(=O)Nc3ccc(OC)cc3)nc12 | n | x | n | x
Cc1cc2oc(C(=O)NCC(c3ccco3)N3CCCC3)c(C)c2cc1C (stereo not given) | x | x | n | x
CC1=C2C(=O)C3C(CC=C4C[C@@H](O)CC[C@@]43C)[C@@H]2CC[C@]12O[C@@H]1C[C@H](C)CN[C@H]1C2C (stereo not given in full) | x | n | x | n
O=C(CCC(=O)N1CC2CCCN2c2ccccc21)NCc1ccccc1 (stereo not given) | n | x | n | x
NC(=S)NC(=O)/C=C/c1ccccc1 | n | 66 | n | 30
COc1ccccc1N1CCN(/N=C/c2cc(OC)c(O)c(OC)c2)CC1 | n | n | n | n
CC1(C)CC(=O)C2=C(C1)O[C@@]1(CCCCN3C(=O)c4ccccc4C3=O)Cc3cc(C#N)ccc3C2O1 | u | n | x | n
CN(C)c1ccc(Nc2nc(-c3cccnc3)cs2)cc1 | n[11.4 µM] | 59.0 | n | 51.6
CCOC(=O)c1ccc(NC(=O)CC2C(=O)N(c3cccc(OC)c3)C(=O)N2Cc2cccnc2)cc1 (stereo not given) | n | x | n | x
CCn1cc([N+](=O)[O-])c(C(=O)Nc2ccc3c(c2)OCCO3)n1 | n | 47 | x | 38
O=C(O)c1ccc(COc2ccc(CO)cc2Cl)cc1 | n | 72 | x | 29
CCOC(=O)[C@]12Cc3cc(C)ccc3[C@H]1N(Cc1ccccc1)C(=O)c1cc(F)c(F)cc12 | x | x | 11µM | x
CCOc1cc2sc(N3CCC(C(=O)Nc4cc(C)cc(C)c4)CC3)nc2cc1Br | n | x | n | x
SMILES | Sm TGR block | Shiga inhibitor | FMDV inh | CHX counter
COc1ccc(-n2cc(-c3ccccc3)c3c(SC(C)C(C)=O)ncnc32)cc1 (stereo not given) | n | x | n | x
COc1ccc(C(=O)NNS(=O)(=O)c2ccccc2)cc1 | n | n | n | 17.1
O=C(Nn1c(SCc2ccccc2F)nc2ccsc2c1=O)c1ccccc1 | n | n | n | n
COc1ccc(C)cc1N(CC(=O)NCCSCc1ccco1)S(=O)(=O)c1ccc(C)cc1 | 32µM | n | n | n
O=C(Nc1ccc2c(c1)OCCO2)c1ccc(Cl)c(Cl)c1 | n | 84 | n | 45
CN(C)c1cccc(C(=O)N2CCC(c3c[nH]c4ccccc34)(c3c[nH]c4ccccc34)CC2)c1 | n | x | n | x
S=C(N/N=C/c1cccs1)NC1CC2CCC1C2 (stereo not given) | n | 47 | n | 24
Cc1ccc2c(c1)nnn2C1CCN(CC(=O)Nc2ccc3c(c2)OCCO3)CC1 | n | n | n | 26
O=C(NC1CCCc2ccccc21)c1cn2ccccc2n1 (stereo not given) | n | n | n | 19
COc1ccc(-n2nc3c(c2NC(=O)COc2cccc(OC)c2)CS(=O)(=O)C3)cc1 | 32µM | n | n | n
Cc1ccc(NC(=O)c2ccc([N+](=O)[O-])cc2Cl)nc1 | n | 125 | n | 75
COC(=O)Cn1ncc2c(C)n(Cc3ccccc3)c(C)c2c1=O | n | 74 | n | 39
COc1cccc(NC(=O)c2ncc(Cl)c(Cl)c2Cl)c1 | n | 63.2 | n | 32.0

Bioassay records as filed in PubChem BioAssay.
